Assay outcomes: PubChem, National Center for Advancing Translational Sciences (NCATS)
MARV entry inh = inhibitors of Marburg virus binding or cell entry | 300,000 tested, 1.8% active | Marburg virus pseudotyped entry inhibition, cell reporter | Potency, µM (doses to about 37.8 µM), without a hit: top-dose activity change, negative = inhibition, usual class: inhibitors; calls by dose curve; tested in HEK293 cells
LASV entry inh = Lassa virus entry inhibition; AID 540256; 300,000 tested, 1.2% active; Lassa virus pseudotype entry inhibition, cell reporter; Potency, µM (highest dose often 37.9 µM), without a hit: at the top dose activity change, negative = inhibition, usual class: inhibitors; calls by dose curve; tested in HEK293 cells; note: nearly all actives have a fitted effect of over 50% in size
Vaccinia Venus = vaccinia inhibition (Venus reporter); 330,000 tested, 0.46% active; Vaccinia virus Venus reporter expression, fluorescence; Potency, µM (series often up to 36.5 µM), for inactives: at the top dose activity change, negative = inhibition, most hits filed as inhibitors; calls by dose curve; tested in A549 cells; note: nearly all actives have a fitted effect of over 30% in size
VACV mCherry inh = vaccinia inhibition (mCherry reporter); Potency, µM (series often up to 36.5 µM), for inactives: at the top dose activity change, negative = inhibition, hits mostly inhibitors; Vaccinia virus mCherry reporter infection, fluorescence; 310,000 tested, 0.63% active; calls by dose curve; tested in A549 cells; note: nearly all actives have a fitted effect of over 35% in size
FMDV antiviral = foot and mouth disease virus antiviral activity; FMDV antiviral cell-based qHTS; Potency, µM (highest dose often 57.9 µM), for inactives: at the top dose activity change, negative = inhibition, actives largely listed as inhibitors; 410,000 tested, 1.2% active; calls by dose curve; tested in HEK293T cells; note: read-out not given here; nearly all actives have a fitted effect of over 45% in size
HCV inhibitor = blocks hepatitis C virus; Huh7.5.1 HCVcc-Cre infection, luciferase reporter, 44 h; Potency, µM (highest dose often 41.8 µM), without a hit: top-dose activity change, negative = inhibition, hits mostly inhibitors; 340,000 tested, 3.4% active; active = well fitted inhibition curve with a large enough effect; inconclusive = small, poorly fitted or top-dose-only effect, or another doubt; inactive = no such curve, though single readings can be large or run the other way
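Cells seeded at 1,000/well and cultured 4 h, then compounds added followed by HCVcc-Cre virus (~0.5 moi). After 44 h further culture, luciferase substrate was added, plates held 15 min at room temperature, and luminescence read for 15 sec.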
Numbers without * were called inactive; i = inactive; ? = inconclusive; / = not tested or not shown; [ ] = another dose, or the depositor's remark. Shown are actives, neighbours in structure and some others; about 5.3% of the full set was active somewhere. % is set by controls: 0 for no effect and ±100 for the full control effect; potency is the fitted concentration of half-maximal effect.

SMILES | MARV entry inh | LASV entry inh | Vaccinia Venus | VACV mCherry inh | FMDV antiviral | HCV inhibitor
Cc1cccc(-c2cc3c(N=O)c4ccccc4c-3n[nH]2)c1 | ? | ? | -12% | -9% | -47% | 11µM*
COc1ccc(CCCc2nnc(SCC(=O)N/N=C\c3ccc(O)c(OC)c3)o2)cc1C | ? | ? | -30% | / | 22µM* | ?
CCN(Cc1ccccc1)S(=O)(=O)c1ccc(C(=O)N(CCCN(C)C)c2nc3cc4c(cc3s2)OCO4)cc1 | ? | ? | ? | -18% | -5% | ?
COc1ccccc1NC(=O)c1sc2nc(-c3ccco3)ccc2c1N | ? | 2% | -8% | -13% | -1% | 7%
CCCCC[C@H]1CCCCC[C@H](O)C[C@H](O)[C@@H](O)/C=C/C(=O)O1 | / | / | -11% | -15% | 0% | /
Oc1c(Cl)cc(Cl)cc1/C=C/c1ccc2cccc(O)c2n1 | ? | ? | 182% | 2.5µM* | -25% | ?
O=C(NCc1ccc(F)cc1)c1cc2c(=O)n3ccccc3nc2s1 | ? | 0%[46.1 µM] | -3% | -17% | 3% | /
COc1ccccc1CN1CCCC(C(=O)c2ccccc2SC)C1 (centres undefined) | 10µM* | ? | -20% | -13% | -21% | -45%
N#Cc1c(-c2ccccc2)cc(-c2ccccc2)nc1SCC(O)CS(=O)(=O)Cc1ccc(Cl)cc1 (centres undefined) | / | -28%[46.1 µM] | -4% | -18% | 12% | /
Cc1ccc(/C=N/Nc2nc(C)cc(C)n2)cc1 | -2%[46.1 µM] | ? | -6%[7.34 µM] | 0%[7.34 µM] | 18% | 14%
COc1ccc(CCNc2nc(=S)[nH]c3cc(OC)c(OC)cc23)cc1OC | / | / | -22% | 0% | ? | ?
CCOC(=O)c1cnc(S[C@@H]2CC(=O)N(c3cccc(OC)c3)C2=O)nc1N | 13% | / | / | / | / | /
OC[C@@H](O)[C@@H](O)[C@H](O)[C@H](O)CO | / | / | -7% | 0% | -16% | -16%
Cc1snc(S(=O)(=O)/C(C#N)=N/Nc2cccc(C(F)(F)F)c2)c1C#N | 0% | 5% | ? | 11µM* | 28% | -5%
Cc1cccc(COc2ccc(-c3cc(C(F)(F)F)n4nc(C)cc4n3)cc2)c1 | ? | 8%[46.1 µM] | 0% | -3% | 10% | /
CCN(CC)CCCNC(=O)c1cc(Cl)c(NC(=O)C2=C(C)OCCS2)cc1OC | ? | -2%[46.1 µM] | -23% | -3% | -5% | 11µM*
Cc1ccc(-n2ncc3c(N4CCCCCC4)ncnc32)cc1 | / | ? | 6% | -8% | 20µM* | /
CCOC(=O)c1c(C)[nH]c(C)c1S(=O)(=O)NCC(=O)Nc1ccc(C)cc1C | / | ? | -3% | -13% | 31% | /
C=CCn1c(C)cc(-c2csc(NCC)n2)c1C | ? | -29% | 19% | -1% | 8% | 10µM*
COc1nc(=O)n(C2C=CC(=O)O2)cc1F (centres undefined) | / | / | -22% | -16% | ? | /
COc1cc2nc(N(C)C)c(CNC3CCOC(C)(C)C3)cc2c(OC)c1OC (centres undefined) | / | / | 13% | -4% | -12% | /
COc1ccc(CC(N)c2csc(Nc3ncccn3)n2)cc1 (centres undefined) | / | / | ? | 13µM* | -22% | /
Cc1ccc2c(CC(=O)Nc3c(C(=O)c4ccc(C)c(F)c4)oc4ccccc34)coc2c1 | 21%[46.1 µM] | 15%[46.1 µM] | -13% | -15% | -2% | /
COc1ccccc1OCC(=O)NNc1c2ccccc2nc2ccccc12 | / | / | / | / | -22% | 0.56µM*
C(=C\c1c[nH]c2ccccc12)/c1ccc2ccccc2n1 | / | / | -10% | ? | / | /
SMILES | MARV entry inh | LASV entry inh | Vaccinia Venus | VACV mCherry inh | FMDV antiviral | HCV inhibitor
COc1cc(OC)c(Nc2cc(C)nc3ncnn23)cc1Cl | 10%[46.1 µM] | -4%[46.1 µM] | -1% | 11% | 14% | /
COc1ccc(CC(=O)N2CCN(c3ccccc3OC)CC2)cc1OC | -8% | -14% | -10% | -2% | 0% | -23%
Cc1ccc2oc(-c3ccc(Cl)c(NC(=O)c4ccc(-c5ccccc5[N+](=O)[O-])o4)c3)nc2c1 | 10%[46.1 µM] | 3%[46.1 µM] | 7% | 2% | 58% | /
CC(=O)Nc1ccc(N2C(=O)c3cccc4c(O)ccc(c34)C2=O)cc1 | / | / | 272% | i | -15% | 3%
CCOc1ccc(S(=O)(=O)NCc2cccn2Cc2cccc(C)c2)cc1 | / | 0%[46.1 µM] | -6% | -16% | 21% | /
COc1ccccc1CN1CCCC(C(=O)c2ccccc2OC)C1 (centres undefined) | ? | ? | -3% | ? | -13% | ?
COc1cccc(OC)c1CN1CCCC(C(=O)c2ccccc2SC)C1 (centres undefined) | 6.3µM* | ? | -9% | -8% | -14% | ?
COCCNC(=O)c1cc2n(n1)CCCN(Cc1ccc(C)cc1)C2=O | / | 9%[46.1 µM] | -12% | -20% | 12% | /
Oc1ccc(Cl)cc1/C=C/c1ccc2cccc(O)c2n1 | ? | -16%[46.1 µM] | 2% | ? | 28% | ?
Clc1ccc2nc(-c3cccc(SC4CCCCC4)c3)c(NCc3ccccc3)n2c1 | / | / | -9% | -10% | -31% | -4%
CC(=O)c1ccc(OCc2cc(C(=O)N3CCN(C4CCCC4)C(=O)C3)no2)cc1 | 3% | 3.2µM* | -20% | -5% | 32% | -16%
CCOC(=O)c1cnc(SC)nc1Oc1cccc(NS(=O)(=O)c2ccccc2)c1 | 15% | 15% | / | / | 15% | 10µM*
Cc1cncn1CCc1nc2c3ccccc3nc(SCC(=O)Nc3cccc(Cl)c3)n2n1 | 6.5µM* | ? | ? | -13% | -17% | ?
COc1ccc(-c2nc3ccc(Cl)cn3c2NC2CCCCC2)cc1SC1CCCCC1 | / | / | -18% | ? | 10% | -2%
COc1cc2c3c(n(C)c(=O)c2cc1OC)-c1cc2c(cc1C3=O)OCO2 | 0.56µM* | ? | 19% | -5% | -12% | ?
CC(C)n1cnc2c(Nc3cccc(Cl)c3)nc(NCCCO)nc21 | / | / | 10µM* | ? | 23% | 11µM*
Cc1nc2c(ccc3nc(NC(=O)C(c4ccccc4)c4ccccc4)sc32)s1 | -6% | 7% | ? | ? | 13µM* | 10µM*
Cc1ccc(NS(=O)(=O)c2ccc(NC(=O)c3ccccc3C(=O)O)cc2)c(C)c1 | 1%[46.1 µM] | 20%[46.1 µM] | 12% | i | 1% | 1%
Nc1c(C(=O)Nc2ccccc2)sc2nc(-c3ccco3)ccc12 | ? | ? | / | / | ? | 11µM*
Cc1ccc(-c2cc3nc(NCCc4ccncc4)n(C)c(=O)c3s2)cc1 | / | / | ? | i | 41% | /
Cc1cc2[nH]c3c4ccccc4nc(C)c3c2cc1C | / | / | / | / | -13% | 13µM*
CCCn1c(=O)c2sccc2n2c(CCCC(=O)N3CCN(c4ccccc4OC)CC3)nnc12 | / | 16%[46.1 µM] | 0% | -12% | -16% | /
COc1ccc(-c2nc(-c3ccc(NC(=O)c4ccncc4)cc3)no2)cc1OC | ? | -19% | -13% | 4% | 8.9µM* | ?
COC(=O)c1cccc(NC(=S)NCCC2=CCCCC2)c1 | -24% | ? | ? | -22%[1.46 µM] | -13% | 13µM*
CCC[C@H](C)n1[nH]c(=O)cc1N | 30% | / | / | / | / | /
CCc1ccc(NC(=S)NC2CCN(Cc3ccccc3)CC2)cc1 | ? | ? | ? | ? | -25% | ?
